Laboratory results reported in the antibiotic and cytotoxicity screens of Wong et al. (2023).
Among all 39,000 compounds or so, about 500 (1.3%) were called active. The full list was thinned out, with actives kept by preference.

The compounds below were run on S. aureus RN4220 (assay: growth inhibition call (relative growth <= 0.2)). Conditions: 50 µM.
For CC(=CCn1c[n+](C)c2c(N)ncnc21)CCC1(C)C(C)CCC2(C)C(C)=CCCC21.[Cl-] (configuration not stated), the growth inhibition call was “active”. Cn1ncnc2c(=O)n(C)c(=O)nc1-2 was tested, and the growth inhibition call was “inactive”. With c1ccc2sc(C3(N4CCCC4)CCCCC3)cc2c1 the growth inhibition call was “inactive”. CN1C(=O)C(O)N=C(c2ccccc2)c2cc(Cl)ccc21 (configuration not stated) was tested, and the growth inhibition call was “inactive”. CN(C)[C@@H]1C(=O)[C@@H](C(N)=O)C(=O)[C@@]2(O)C(=O)[C@H]3C(=O)c4c(O)ccc(Cl)c4[C@@](C)(O)[C@H]3C[C@@H]12 was tested, and the growth inhibition call was “active”. With [O-][n+]1ccccc1[S][Zn][S]c1cccc[n+]1[O-] the growth inhibition call was “active”. CCCCS(=O)(=O)N1C[C@H]2CNC[C@@H]2C1 was tested, and the growth inhibition call was “inactive”. In the case of CCn1nc(-c2cccnc2)nc2c(=O)n(C)c(=O)nc1-2, the growth inhibition call is reported as “active”. For O=[N+]([O-])c1ccc(O)c([N+](=O)[O-])c1, the growth inhibition call was “active”. NC(=O)[C@H]1CNC(=O)C1 was tested, and the growth inhibition call was “inactive”. C=C(C)[C@@H]1CCC(C)=C[C@H]1c1c(O)cc(CCCCC)cc1O was tested, and the growth inhibition call was “active”. For Oc1ccccc1-c1ccccc1O, the growth inhibition call was “inactive”. For Oc1ccc(Cl)cc1Cc1cc(Cl)ccc1O, the growth inhibition call was “inactive”. In the case of C[C@H]1CN([C@@H](C)CO)C(=O)CCCn2nncc2CO[C@@H]1CN(C)C(=O)Oc1ccc2ccccc2c1, the growth inhibition call is reported as “inactive”. With Cc1[nH]c2ccc(O)cc2c1CCN the growth inhibition call was “inactive”. In the case of Cc1cc2c(C(C)C)c(O)c(O)c(C=O)c2c(O)c1-c1c(C)cc2c(C(C)C)c(O)c(O)c(C=O)c2c1O, the growth inhibition call is reported as “inactive”. In the case of CC(C)=CCCC1(C)C=Cc2c(O)c3c(c(CC=C(C)C)c2O1)OC12C(=CC4CC1C(C)(C)OC2(CC=C(C)C(=O)O)C4=O)C3=O (configuration not stated), the growth inhibition call is reported as “inactive”. In the case of C[C@@H](N)Cc1c[nH]c2ccc(O)cc12, the growth inhibition call is reported as “inactive”. For CNC(=O)Oc1ccc2c(c1)C1(C)CCN(C)C1N2C.O=S(=O)(O)O (configuration not stated), the growth inhibition call was “inactive”. For CNCC(=O)c1ccc(O)c(O)c1, the growth inhibition call was “inactive”. In the case of CCC(C(=O)[O-])C1CCC(C)C(C(C)C(O)C(C)C(=O)C(CC)C2OC3(C=CC(O)C4(CCC(C)(C5CCC(O)(CC)C(C)O5)O4)O3)C(C)CC2C)O1.[Na+] (configuration not stated), the growth inhibition call is reported as “active”. CC=Cc1ccc2c(c1)OCO2 was tested, and the growth inhibition call was “inactive”. For C[C@@]1(O)[C@H](O)[C@@H](CO)O[C@H]1n1ccc2c(N)ncnc21, the growth inhibition call was “inactive”. For C=C(CCCCCCCCCCCCCCCC)OOC[C@@H](COP(=O)(ON)O[C@@H]1[C@H](O)[C@H](O)[C@@H](OP(=O)(O)ON)[C@H](OP(=O)(O)ON)[C@H]1O)OOC(=C)CC/C=C/C/C=C/C/C=C/C/C=C/CCCCC (some centres not stated), the growth inhibition call was “inactive”. In the case of C[CH2][Hg][S]c1ccccc1C(=O)[O-].[Na+], the growth inhibition call is reported as “active”. O=C(O)C(Cl)Cl.[NaH] was tested, and the growth inhibition call was “inactive”. For C[C@H]1O[C@H](C[N+](C)(C)C)C[C@@H]1O, the growth inhibition call was “inactive”. O=[N+]([O-])C(Br)(CO)CO [listing 2 of 2 here] was tested, and the growth inhibition call was “active”. With O=[N+]([O-])c1ccc([As](=O)(O)O)cc1 the growth inhibition call was “inactive”. For CC(C)CC(CN)CC(=O)O (configuration not stated), the growth inhibition call was “inactive”. For NCCc1nnc2n1CCCCC2, the growth inhibition call was “inactive”. For O=[As]O[As]=O (configuration not stated), the growth inhibition call was “inactive”. For Cl.Oc1noc2c1CCNC2, the growth inhibition call was “inactive”. CCCCCCCCCCCCCCCC[N+](C)(C)C.[Br-] was tested, and the growth inhibition call was “inactive”. C[N+]1(C)C2CC(OC(=O)C(CO)c3ccccc3)CC1C1OC12.[Br-] (configuration not stated) was tested, and the growth inhibition call was “inactive”. For CN[C@@H]1[C@@H](O)[C@@H](O[C@@H]2[C@H](O)[C@@H](O[C@H]3O[C@H]([C@@H](C)O)[C@@H](O)[C@H](O)[C@H]3N)[C@H](N)C[C@@H]2N)OC[C@]1(C)O, the growth inhibition call was “inactive”. In the case of CN1C(=O)[C@@]23C[C@]4([C@@]56C[C@]78SS[C@](CO)(C(=O)N7[C@@H]5Nc5ccccc56)N(C)C8=O)c5ccccc5N[C@H]4N2C(=O)[C@@]1(CO)SS3, the growth inhibition call is reported as “active”. CC[C@@H](C)C(=O)O[C@H]1[C@H](O)[C@H]2[C@@H](CN3C[C@@H](C)CC[C@@H]3[C@@]2(C)O)[C@H]2C[C@]34O[C@]5(O)[C@@H](OC(=O)[C@@](C)(O)CC)CC[C@@]3(C)[C@@H]5[C@@H](OC(C)=O)[C@@H](OC(C)=O)[C@@H]4[C@@]21O was tested, and the growth inhibition call was “inactive”. For C1CC2(CCN1)OCCO2, the growth inhibition call was “inactive”. In the case of CC(C)c1cc2c(c(O)c1O)C1(C(=O)O)CCCC(C)(C)C1CC2 (configuration not stated), the growth inhibition call is reported as “inactive”. For O=C1C=C2C(=CCO[C@@H]2O)O1, the growth inhibition call was “inactive”. With C=C(C)[C@@H]1CCC(C)=C[C@H]1c1c(OC)cc(C)cc1OC the growth inhibition call was “inactive”. For C=C[C@H]1[C@H](O[C@@H]2O[C@H](CO)[C@@H](O)[C@H](O)[C@H]2O)OC=C2C(=O)OCC[C@H]21, the growth inhibition call was “inactive”. In the case of O=C(NCNC(=O)N[C@H]1C(=O)NC(=O)N1CO)N[C@H]1C(=O)NC(=O)N1CO, the growth inhibition call is reported as “inactive”. With CO[C@@H]1C[C@@H](C[C@H]2CC[C@H](C)[C@H]([C@@H](C)C(=O)O)O2)O[C@]2(O[C@](C)([C@H]3CC[C@@](C)([C@H]4O[C@@H]([C@H]5O[C@@](O)(CO)[C@H](C)C[C@@H]5C)C[C@@H]4C)O3)C[C@H]2C)[C@@H]1C the growth inhibition call was “active”. For C[C@H]1CN([C@@H](C)CO)C(=O)CCCn2nncc2CO[C@H]1CN(C)C(=O)Oc1ccc2ccccc2c1, the growth inhibition call was “inactive”. CC[C@@H](N)[C@@H](O)c1ccc(O)c(O)c1 was tested, and the growth inhibition call was “inactive”. With COc1cccc2c1C(=O)c1c(O)c3c(c(O)c1C2=O)C[C@@](O)(C(=O)CO)C[C@@H]3O[C@H]1C[C@H](N2CCO[C@H](OC)C2)[C@H](O)[C@H](C)O1 the growth inhibition call was “active”. O=[N+]([O-])c1ccc(N(CCO)CCO)c2c1no[n+]2[O-] was tested, and the growth inhibition call was “active”. With CN1C[C@H](C(=O)N[C@]2(C)O[C@@]3(O)[C@@H]4CCCN4C(=O)[C@H](Cc4ccccc4)N3C2=O)C=C2c3cccc4[nH]cc(c34)C[C@H]21 the growth inhibition call was “inactive”. With O=[N+]([O-])C(Br)(CO)CO [listing 1 of 2 here] the growth inhibition call was “active”. With Oc1cc(Cl)ccc1Oc1ccc(Cl)cc1Cl [listing 1 of 2 here] the growth inhibition call was “active”. In the case of CC(=O)NN1Cc2ccccc2C1=N, the growth inhibition call is reported as “inactive”. For CC1=C(O)C(=O)C=C2C1=CC=C1C2(C)CCC2(C)C3CC(C)(C(=O)O)CCC3(C)CCC12C (configuration not stated), the growth inhibition call was “inactive”. In the case of c1nc(N2CCN3CCC[C@H]3C2)c2[nH]cnc2n1, the growth inhibition call is reported as “inactive”. With COP(=S)(OC)Oc1ccc(Sc2ccc(OP(=S)(OC)OC)cc2)cc1 the growth inhibition call was “inactive”. CC1OC(OC2C(O)C(O)C(O)C(O)C2O)C(N)CC1NC(=N)C(=O)O.Cl (configuration not stated) was tested, and the growth inhibition call was “inactive”. With CN(C)[C@@H]1C(=O)[C@H](C(N)=O)C(=O)[C@@]2(O)C(=O)[C@@H]3C(=O)c4c(O)cccc4[C@@](C)(O)[C@H]3C[C@@H]12 the growth inhibition call was “active”. Oc1cc(Cl)ccc1Oc1ccc(Cl)cc1Cl [listing 2 of 2 here] was tested, and the growth inhibition call was “inactive”. With Cc1nc(-c2ccc(-c3ccc(C(=O)N4CCc5cc6c(cc54)C4(CCN(C)CC4)CO6)cc3)c(C)c2)no1 the growth inhibition call was “active”. In the case of C[C@H](O)[C@@]12[C@H]3CC=C[C@@H]1N2CC3 (some centres not stated), the growth inhibition call is reported as “inactive”. For Cc1cc[n+](C)cc1, the growth inhibition call was “inactive”. With CC12CCC(O)CC1CCC1C2CC(O)C2(C)C(C3=CC(=O)OC3)CCC12O (configuration not stated) the growth inhibition call was “inactive”. For O=[N+]([O-])c1cc(O)c(O)c([N+](=O)[O-])c1, the growth inhibition call was “inactive”. For CN(C)[C@@H]1C(=O)C(C(N)=O)=C(O)[C@@]2(O)C(O)=C3C(=O)c4c(O)cccc4[C@](C)(O)[C@H]3C[C@@H]12, the growth inhibition call was “active”. CCCC[C@@H](C)[C@@H](OC(=O)C[C@@H](CC(=O)O)C(=O)O)[C@H](C[C@@H](C)C[C@H](O)CCCC[C@@H](O)C[C@H](O)[C@H](C)N)OC(=O)C[C@@H](CC(=O)O)C(=O)O was tested, and the growth inhibition call was “inactive”. In the case of O=C1O[C@H]2CN[C@@H]1C2, the growth inhibition call is reported as “inactive”. In the case of CCOP(=S)(OCC)Oc1nc(Cl)c(Cl)cc1Cl, the growth inhibition call is reported as “inactive”. In the case of Oc1ccccc1N1CCNCC1, the growth inhibition call is reported as “inactive”. For CCCCCCCCCc1ccc(O)cc1, the growth inhibition call was “inactive”. For Clc1cc2c(cc1Cl)Oc1cc(Cl)c(Cl)cc1O2, the growth inhibition call was “inactive”. In the case of C=C1[C@@H](C)[C@H]2[C@H](Cc3ccccc3)NC(=O)[C@]23[C@H](OC(C)=O)/C=C/[C@](C)(O)C(=O)[C@@H](C)C/C=C/[C@H]3[C@@H]1O, the growth inhibition call is reported as “inactive”. For CC(C)[C@@H](Br)C(=O)NC(N)=O, the growth inhibition call was “inactive”. For COc1ccc(CN2CCNCC2)c(OC)c1OC.Cl.Cl, the growth inhibition call was “inactive”. In the case of CCCC12CNCC(C)(CNC1)C2=O, the growth inhibition call is reported as “inactive”. In the case of COCCCNC(=O)C1[C@@H]2CC[C@H]1CNC2 (some centres not stated), the growth inhibition call is reported as “inactive”. CN(C)C(=O)CCC(=O)N1C[C@H]2C[C@@H]1CN2 was tested, and the growth inhibition call was “inactive”. For OCC(Br)(Br)Br, the growth inhibition call was “inactive”. O=C1[O][SbH]23[O]C(=O)[C@H]([O]2)[C@H]2[O][SbH]4([O]C(=O)[C@H]([O]4)[C@H]1[O]3)[O]C2=O was tested, and the growth inhibition call was “active”. CNc1ccc(C(=O)C[C@@H](O)CC[C@@H](C)[C@H]2OC(=O)C[C@@H](O)CC(=O)C[C@@H](O)C[C@@H](O)C[C@@H](O)C[C@@H](O)C[C@@]3(O)C[C@@H](O)[C@H](C(=O)OC)[C@@H](C[C@@H](O[C@@H]4O[C@H](C)[C@@H](O)[C@H](N)[C@@H]4O)\C=C/C=C\C=C/C=C\C=C/C=C\C=C/[C@@H]2C)O3)cc1 was tested, and the growth inhibition call was “inactive”. CNC(C)C(O)c1ccccc1.Cl (configuration not stated) was tested, and the growth inhibition call was “inactive”. In the case of CC(=O)[O][PbH2][O]C(C)=O, the growth inhibition call is reported as “inactive”. For CCCCCCCCCC(=O)O[C@@H]1[C@@H](C)[C@]2(O)[C@@H](C=C(CO)C[C@]3(O)C(=O)C(C)=C[C@@H]23)[C@@H]2C(C)(C)[C@@]12OC(=O)CCCCCCCCC, the growth inhibition call was “inactive”. O=C(O)C=CC(=O)O.c1ccc2nc(N3CCNCC3)ccc2c1 was tested, and the growth inhibition call was “inactive”. In the case of COc1ccc2c(c1)C[C@H](N)C2, the growth inhibition call is reported as “inactive”. With CO[C@@H]1C=C[C@@H]2[C@H]1N2CCCO (some centres not stated) the growth inhibition call was “inactive”. In the case of O=C1C=C2C(=CCOC2O)O1 (configuration not stated), the growth inhibition call is reported as “active”.
